In PubChem BioAssay AID2073 (Sanford-Burnham Center for Chemical Genomics, 2009):
The campaign covered roughly 290,000 compounds. About 570 (0.2%) were called active. Another 1% or so got no clear call; they are omitted. Cut-off read from the data, not from the text of the source: active = inhibition mostly above about 51% (no sharp cut-off); inconclusive = no clear call, values can overlap the other calls; inactive = mostly below about 53%. Shown is part of a subset that was picked to be rich in actives.

Biological target: Voltage-dependent N-type calcium channel subunit alpha-1B (Homo sapiens) (UniProt Q00975)
Sequence (Q00975 whole entry, looked up): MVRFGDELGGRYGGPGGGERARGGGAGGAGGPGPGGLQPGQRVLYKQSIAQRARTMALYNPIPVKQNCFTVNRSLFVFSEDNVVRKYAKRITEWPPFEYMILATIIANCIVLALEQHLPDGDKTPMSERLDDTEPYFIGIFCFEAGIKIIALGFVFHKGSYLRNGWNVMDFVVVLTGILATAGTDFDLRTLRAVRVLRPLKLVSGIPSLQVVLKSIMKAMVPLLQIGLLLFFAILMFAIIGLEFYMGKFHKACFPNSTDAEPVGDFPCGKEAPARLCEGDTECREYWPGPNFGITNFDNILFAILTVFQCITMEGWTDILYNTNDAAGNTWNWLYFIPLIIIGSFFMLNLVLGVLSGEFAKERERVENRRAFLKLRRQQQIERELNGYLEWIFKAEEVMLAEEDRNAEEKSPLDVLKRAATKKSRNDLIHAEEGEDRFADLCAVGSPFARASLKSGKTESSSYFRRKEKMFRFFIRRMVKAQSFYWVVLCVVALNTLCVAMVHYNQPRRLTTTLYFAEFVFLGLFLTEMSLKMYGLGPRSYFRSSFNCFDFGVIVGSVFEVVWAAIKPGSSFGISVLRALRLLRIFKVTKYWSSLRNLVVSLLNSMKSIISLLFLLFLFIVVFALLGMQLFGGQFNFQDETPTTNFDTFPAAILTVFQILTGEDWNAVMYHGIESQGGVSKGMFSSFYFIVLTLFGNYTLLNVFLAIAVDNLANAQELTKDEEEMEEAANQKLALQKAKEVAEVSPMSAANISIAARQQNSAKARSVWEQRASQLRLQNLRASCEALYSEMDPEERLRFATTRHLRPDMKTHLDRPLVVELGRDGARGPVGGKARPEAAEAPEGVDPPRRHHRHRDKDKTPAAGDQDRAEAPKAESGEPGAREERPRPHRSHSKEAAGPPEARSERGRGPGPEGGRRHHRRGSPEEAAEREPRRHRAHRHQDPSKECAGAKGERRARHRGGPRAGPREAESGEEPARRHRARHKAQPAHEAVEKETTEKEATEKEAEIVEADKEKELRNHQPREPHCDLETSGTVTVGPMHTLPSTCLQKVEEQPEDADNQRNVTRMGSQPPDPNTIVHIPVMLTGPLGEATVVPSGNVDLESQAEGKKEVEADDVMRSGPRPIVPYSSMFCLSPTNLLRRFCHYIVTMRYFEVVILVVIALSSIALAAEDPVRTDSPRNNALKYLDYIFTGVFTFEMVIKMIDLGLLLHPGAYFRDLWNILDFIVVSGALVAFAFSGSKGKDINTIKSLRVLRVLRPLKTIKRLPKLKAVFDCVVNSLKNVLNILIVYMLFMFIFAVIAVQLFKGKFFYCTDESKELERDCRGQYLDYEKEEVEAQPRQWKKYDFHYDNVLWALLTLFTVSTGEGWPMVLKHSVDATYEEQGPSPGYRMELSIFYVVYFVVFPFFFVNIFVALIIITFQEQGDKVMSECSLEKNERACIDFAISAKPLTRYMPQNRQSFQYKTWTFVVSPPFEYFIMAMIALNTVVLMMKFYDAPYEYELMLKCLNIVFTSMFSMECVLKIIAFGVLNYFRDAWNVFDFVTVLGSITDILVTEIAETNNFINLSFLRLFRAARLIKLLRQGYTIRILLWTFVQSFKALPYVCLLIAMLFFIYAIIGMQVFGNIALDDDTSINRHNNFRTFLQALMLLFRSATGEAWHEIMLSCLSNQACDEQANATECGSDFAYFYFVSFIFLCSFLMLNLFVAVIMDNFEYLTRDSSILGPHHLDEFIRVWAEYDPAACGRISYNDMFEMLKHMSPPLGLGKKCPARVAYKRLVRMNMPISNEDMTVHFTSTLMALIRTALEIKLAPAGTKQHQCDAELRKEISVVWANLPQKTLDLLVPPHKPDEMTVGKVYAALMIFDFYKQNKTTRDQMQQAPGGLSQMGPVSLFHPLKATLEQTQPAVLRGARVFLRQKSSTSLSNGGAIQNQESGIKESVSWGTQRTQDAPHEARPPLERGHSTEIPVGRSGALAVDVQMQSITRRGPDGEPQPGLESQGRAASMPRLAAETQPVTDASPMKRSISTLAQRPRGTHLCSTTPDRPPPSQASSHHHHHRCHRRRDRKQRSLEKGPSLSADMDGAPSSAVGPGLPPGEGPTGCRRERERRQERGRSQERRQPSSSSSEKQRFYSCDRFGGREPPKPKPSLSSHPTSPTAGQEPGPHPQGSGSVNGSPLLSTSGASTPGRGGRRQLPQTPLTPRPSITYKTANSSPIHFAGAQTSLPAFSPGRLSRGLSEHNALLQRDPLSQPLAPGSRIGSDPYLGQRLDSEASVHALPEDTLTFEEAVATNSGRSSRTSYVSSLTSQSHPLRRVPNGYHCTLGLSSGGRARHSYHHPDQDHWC
Assay: disruptors of CaV2.2 binding to Mint1 – biochemical, HTRF (AID 2073)
Conditions: HTRF protein-protein interaction, Mint1-CaV2.2, at 20 µM, stronger effect = higher value
[1] = measured here: average of repeat tests

| SMILES | inhibition | inhibition [1] |
| --- | --- | --- |
| O=c1cc(O)c2sc(Nc3cccc(C(F)(F)F)c3)nc2[nH]1 | 66.6% (active) |  |
| Cc1ccc(-c2cnn(-c3cccc([N+](=O)[O-])c3)c2N)cc1 | 22.4% (inactive) |  |
| O=c1cc(O)c2sc(Nc3ccc(Cl)c(F)c3)nc2[nH]1 | 66.1% (inactive) | 31.6% |
| O=C(NN1C(=O)C2C(C1=O)C1C=CC2C12CC2)c1ccncc1 (stereo not drawn) | 6% (inactive) |  |
| Nc1ccccc1N=c1ssnc1Cl | 4.1% (inactive) |  |
| Cc1ccc(NC(=S)c2ccccc2)cc1 | -6.4% (inactive) |  |
| Cc1ncc(CO)c(/C=N/NC(=S)Nc2ccc(Cl)c(Cl)c2)c1O | 50.4% (inactive) | 30.4% |
| O=C(CSc1nnc(SCc2ccc(Cl)cc2)s1)N/N=C/c1c[nH]c2ccccc12 | 50.2% (inactive) | 42.7% |
| Oc1ccc(Br)cc1C=Nc1ccc2c3c(cccc13)CC2 | 53.5% (active) |  |
| Nc1nc(N)c(N=Nc2ccc(S(N)(=O)=O)cc2)c(=O)[nH]1 | 13.6% (inactive) |  |
| CCCCn1ccnc1C | -1.1% (inactive) |  |
| COc1cccc(C(=O)Nc2ccc3c(c2)C(=O)NC3=O)c1 | 11.6% (inactive) |  |
| Nc1nc(N2CCN(c3ccccc3)CC2)n[nH]1 | -13.2% (inactive) |  |
| Cc1ccc(NC(=O)c2c3c(nc4ccccc24)CCC3)cc1S(=O)(=O)N(C)C | 53.6% (inactive) | 31.4% |
| N#CC1=C2SCN(Cc3ccco3)CN2C(=O)CC1c1ccccc1F (stereo not drawn) | 84.1% (inactive) | 33.2% |
| O=C(Nc1ccc(NC(=O)c2sc3ccccc3c2Cl)cc1)c1ccco1 | 60.5% (active) |  |
| Cc1ccc(C)c(N(C(=O)c2csnn2)C(C(=O)NC2CCCCC2)c2ccccn2)c1 (stereo not drawn) | 1.3% (inactive) |  |
| Cc1ccc(/C=C/C(=O)NCC2COc3ccccc3O2)o1 (stereo not drawn) | 72.5% (active) |  |
| COC(=O)C1CCCN1S(=O)(=O)c1ccccc1NC(=O)c1cc(OC)c(OC)c(OC)c1 (stereo not drawn) | 12.9% (inactive) |  |
| COc1ccc(C(=O)Nc2ccc(Cl)cc2C(=O)NCCO)cc1 | -1.8% (inactive) |  |
| Cc1cc(C(=O)COC(=O)Cn2c(C(F)(F)F)nc3ccccc32)c(C)n1Cc1ccco1 | 1.6% (inactive) |  |
| COc1ccc(Cn2c3nc4ccccc4nc3c3c(=O)n(Cc4ccco4)c(C)nc32)cc1 | 18.4% (inactive) |  |
| COc1ccc2c(c1)CCc1cc(C(=O)N3CCN(c4ccc(N5CCOCC5)nn4)CC3)sc1-2 | 13.6% (inactive) |  |

| SMILES | inhibition | inhibition [1] |
| --- | --- | --- |
| O=c1cc(O)c2sc(Nc3ccc(F)cc3)nc2[nH]1 | 63.2% (active) |  |
| CNC(=S)N(CCc1ccccc1)Cc1cc2cc(OC)c(OC)cc2[nH]c1=O | 65.8% (active) |  |
| O=C(N/N=C\C=C\c1ccco1)c1cc(-c2ccc3ccccc3c2)n[nH]1 | 80.2% (inactive) | 9.6% |
| Nc1c(C(=O)Nc2ccccc2)sc2nc3c(c(-c4ccco4)c12)CCCC3 | 2.1% (inactive) |  |
| CC(C)N(C(=O)Nc1ccc2nsnc2c1)C(C)C | 60.7% (active) |  |
| CC1=C(C(=O)O)N2C(=O)C(NC(=O)c3ccn(C)n3)C2SC1 (stereo not drawn) | -8.1% (inactive) |  |
| CCCCn1c(O)c(/C=C/C=C/C=Nc2ccccc2)sc1=S | 71.6% (active) |  |
| Cc1c(CC(=O)NCC(=O)NCC(=O)O)c(=O)oc2cc3c(cc12)CCC(C)(C)O3 | 16.3% (inactive) |  |
| O=C(COC(=O)CCC(=O)c1cccs1)NCc1cccs1 | -3.4% (inactive) |  |
| O=C(CN1C2CCCC1CC(NC(=O)c1ccccc1)C2)Nc1ccccc1 (stereo not drawn) | 8.3% (inactive) |  |
| O=S(=O)(NCc1ccccc1)NCc1ccccc1 | 0.7% (inactive) |  |
| O=C(NNc1ccccc1)Nc1ccccc1F | -15.6% (inactive) |  |
| O=C(Nc1cccc(Cl)c1)Nc1ccccc1C(=O)NCc1ccco1 | 3.4% (inactive) |  |
| Cc1ccc(N2C(=O)c3ccc(C(=O)O)cc3C2=O)cc1C | -1.3% (inactive) |  |
| CC(=O)N1CCN(C(=O)c2ccc3c(c2)OCCO3)CC1 | 16.6% (inactive) |  |
| CCCCCCCNC(=O)CC(NS(=O)(=O)c1ccc(NC(C)=O)cc1)C(C)C (stereo not drawn) | 1.5% (inactive) |  |
| CCC(C)(C)n1nnnc1C(c1cc2ccc(OC)cc2[nH]c1=O)N1CCc2ccccc2C1 (stereo not drawn) | 56.9% (active) |  |
| O=C(Nc1ccc(S(=O)(=O)Nc2nccs2)cc1)c1ccc(F)cc1 | 11.1% (inactive) |  |
| C=CCN1C(=O)N/C(=C/c2ccc(N3CCOCC3)o2)C1=O | 55.4% (inactive) | 7.9% |
| O=C(CSc1nc2c(c(=O)n1-c1ccc(Cl)cc1)SCC2)NCC1CCCO1 (stereo not drawn) | -0.5% (inactive) |  |
| CSc1nc(C)cc(-n2cc(F)c(=O)[nH]c2=O)n1 | -1.3% (inactive) |  |
| N#CC1=C2SCN(Cc3ccccc3)CN2C(=O)CC1c1ccccc1F (stereo not drawn) | 85.9% (inactive) | 29.1% |
| COc1ccc(C2Nc3cccc4cccc(c34)N2)cc1Br | 25.7% (inactive) |  |

| SMILES | inhibition | inhibition [1] |
| --- | --- | --- |
| Cc1cccc(COCC(Cc2ccccc2)N2CCN(C(=O)c3cccc(Cl)c3)CCC2=O)c1 (stereo not drawn) | 1.7% (inactive) |  |
| COc1ccc(NC(=O)CCC(=O)N(Cc2ccc(OC)c(OC)c2)c2nccs2)cc1 | 6% (inactive) |  |
| COc1ccc(-n2nc(C(=O)NCC(=O)NCc3ccc(F)cc3)c3ccccc3c2=O)cc1 | 8.9% (inactive) |  |
| COc1ccc(N2C(=O)C(Cl)=C(Oc3cccc(OC)c3)C2=O)cc1 | 56.7% (active) |  |
| Cc1cc(C(=O)COc2cccnc2[N+](=O)[O-])c(C)n1Cc1ccco1 | 78.9% (active) |  |
| CC(C)CNC(=O)CSc1nc(-c2cccs2)cc(C(F)(F)F)n1 | 16.7% (inactive) |  |
| Cn1c(N)c(C(=O)COC(=O)c2cc(-c3ccco3)nc3ccccc23)c(=O)n(C)c1=O | 50.3% (inactive) | 29.1% |
| O=C(Nc1ccc2c(c1)OCCO2)c1cccc(Br)c1 | -4.4% (inactive) |  |
| CCN1C(=O)/C(=C/C=C2/Sc3ccccc3N2CCO)SC1=S | 38.4% (inactive) |  |
| CC1CCCN(C(=O)c2ccc3c(c2NCCO)C(=O)c2ccccc2C3=O)C1 (stereo not drawn) | -10.5% (inactive) |  |
| Cc1ncoc1C(=O)Nc1ncc([N+](=O)[O-])s1 | 68% (active) |  |
| Cc1cc(-c2csc(NC(=O)c3ccc(C#N)cc3)n2)c(C)n1Cc1ccco1 | 74% (active) |  |
| CCOc1ccc2nc(Nc3nc4ccc(NC(C)=O)cc4s3)sc2c1 | 55% (active) |  |
| CCOc1ccccc1-c1c2cc(O)c(=O)cc-2oc2cc(O)c(O)cc12 | 24.8% (inactive) |  |
| CCOc1ccc(N(CC(=O)NCc2ccco2)S(C)(=O)=O)cc1 | 13.2% (inactive) |  |
| Cn1cnnc1SCC(=O)Nc1sccc1C#N | 2.2% (inactive) |  |
| Oc1ccc(Cl)cc1C=Nc1ccc2c3c(cccc13)CC2 | 50.4% (inactive) | 11.1% |
| O=C(COC(=O)/C=C/c1ccco1)NCc1ccco1 | 53.7% (active) |  |
| N#Cc1ccc(N=c2ssnc2Cl)cc1 | 44.2% (inactive) |  |
| COC(=O)C1=C(C(=O)OC)[C@@H]2N(C)c3ccc(OC)cc3[C@@]23C[C@@H](C(=O)OC)N(C(=O)c2ccc(Br)cc2)C3=N1 | 6.3% (inactive) |  |
| CCCN(CCC)CCCNC(=O)C1CCN(S(=O)(=O)c2cccc3nsnc23)CC1 | -0.6% (inactive) |  |
| CN(C)C=Nc1c(Br)cc(Br)c2nonc12 | 19.7% (inactive) |  |
| CN(N)c1nc(-c2ccccc2)cc(-c2ccccc2)n1 | -4.2% (inactive) |  |

| SMILES | inhibition | inhibition [1] |
| --- | --- | --- |
| Cc1ccc(C(=O)NCCc2nnc3ccc(NCc4ccc5c(c4)OCO5)nn23)cc1 | -1.4% (inactive) |  |
| CCOC(=O)C1=C(C)NC(=O)NC1c1ccc(Cl)cc1Cl (stereo not drawn) | -3.7% (inactive) |  |
| O=C(NCc1nnc2c(C(F)(F)F)cc(Cl)cn12)c1ccc2c(c1)OCO2 | 9% (inactive) |  |
| O=C1CCCC(=NCc2ccco2)C1 | -7.5% (inactive) |  |
| Cc1ccc(CSc2nnc(SCC(=O)N/N=C/C=C/c3ccco3)s2)cc1 | 35.3% (inactive) |  |
| C[C@H]1c2cccc(O)c2C(O)=C2C(=O)[C@]3(O)C(O)=C(C(N)=O)C(=O)[C@@H](N(C)C)[C@@H]3[C@@H](O)[C@@H]21 | 13.4% (inactive) |  |
| COc1ccc(C2CC(=O)N3CN(c4ccccc4F)CSC3=C2C#N)cc1OC (stereo not drawn) | 79.9% (inactive) | 38.6% |
| Cc1ccc([N+](=O)[O-])cc1N | 0% (inactive) |  |
| CCOC(=O)N1CCC(C(=O)NNC(=O)c2ccc(Cl)cc2Cl)CC1 | 6.9% (inactive) |  |
| CCCCNc1nc2ccccc2nc1Cl | 4.6% (inactive) |  |
| COc1cccc2c1C(=O)C=C(C)C2=O | -19.2% (inactive) |  |
| Cc1ccc2[nH]c(=O)c(C(c3nnnn3CC3CCCO3)N3CCCc4ccccc43)cc2c1 (stereo not drawn) | 94.9% (inactive) | 12.5% |
| COc1cccc(-c2nc(NCc3cccnc3)c3ccccc3n2)c1O | 14.2% (inactive) |  |
| CC(=O)Nc1ccc(/C=N/Nc2ccc(C(=O)c3c(C)cc4ccccn34)cc2[N+](=O)[O-])cc1 | 50.4% (inactive) | 29.6% |
| COc1cccc(N=c2oc3ccccc3cc2-c2nc3ccccc3[nH]2)c1 | 17.1% (inactive) |  |
| N#CC1=C2SCN(c3ccccc3)CN2C(=O)CC1c1cccs1 (stereo not drawn) | 74% (inactive) | 42.2% |
| Cc1nsc(Nc2ccccc2)c1C#N | 36.6% (inactive) |  |
| Cc1ccc(C)c(NC(=O)CSc2nc3ccc(N4C(=O)c5ccccc5C4=O)cc3s2)c1 | -0.7% (inactive) |  |
| Cn1nnc2cc(NC(=O)N3CCN(c4ccccn4)CC3)ccc21 | -0.5% (inactive) |  |
| CC1CN=C(Nc2cccc(S(=O)(=O)N(C)C)c2)S1 (stereo not drawn) | -0.9% (inactive) |  |
